The list is not random: actives were taken first. Their share in the collection is about 1.3%.
SRC1 inh = inhibitors of human steroid receptor coactivator 1 (SRC1); HEK293 GAL4-SRC1 luciferase reporter, luminescence; inhibition, % at 3.6 µM; Q15788; 360,000 tested, 0.12% active;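 active means inhibition above the campaign mean plus 3 SD, with each screening campaign given its own cutoff, cut at about 60% in these data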
Gli-Sufu antag = Gli-Sufu pathway antagonism. Sufu-KO-LIGHT fibroblasts, Gli luciferase reporter luminescence. inhibition, % at 5 µM. 340,000 tested, 0.74% active;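 active means inhibition above about 55%, limit read from the data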
NR5A2 inv ag = NR5A2 inverse agonism in reporter assay; HEK293T StAR-luciferase reporter, LRH-1 transfected, 24 h; inhibition, % at 3.6 µM; 360,000 tested, 0.13% active;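 active means inhibition above the mean inhibition of all tested compounds plus 3 SD, cut at about 73% in these data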
NCOA3 inh = inhibitors of human steroid receptor coactivator 3 (SRC3); HEK293 GAL4-SRC3 luciferase reporter, luminescence; inhibition, % at 3.6 µM; 360,000 tested, 0.17% active; AID 588352;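 active means inhibition above a per-campaign cutoff, the mean of all compounds plus 3 SD, cut at about 60% in these data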;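 further: higher means less SRC3-driven luciferase light from the GAL4 reporter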
NR2F2 inh = blocks human COUP-TFII nuclear receptor. P24468. HEK293T NGFI-A luciferase reporter, luminescence. inhibition, % at 8.6 µM. 370,000 tested, 0.7% active. AID 686940;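 active means inhibition above a per-plate cutoff, mean inhibition of test wells between control levels plus 3 SD, cut at about 38% in these data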;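 further: cells cotransfected with COUP-TFII expression vector driving the NGFI-A reporter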
SRC2 inh = inhibits human steroid receptor coactivator 2; HEK293 GAL4-SRC2 luciferase reporter, luminescence; AID 651957; inhibition, % at 9 µM; 370,000 tested, 0.17% active;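 active means inhibition above the mean inhibition of all tested compounds plus 3 SD, set per campaign, cut at about 52% in these data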
Gli antag conf = Gli-SUFU antagonism confirmation, single concentration | shares compounds with Gli-Sufu antag | Sufu-KO-LIGHT cells, Gli luciferase reporter, luminescence | inhibition, % at 5 µM | 2,500 tested, 40% active | AID 602428;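 active means mean inhibition at 5 µM reaching about 45%, limit read from the data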
SufuKO cytotox = counter-screen for Gli-SUFU antagonists: cytotoxicity | shares compounds with Gli-Sufu antag | Sufu-KO-LIGHT cells cytotoxicity, ATP luminescence | cytotoxicity, % at 5 µM | 2,500 tested, 32% active | AID 651994;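 active means mean cytotoxicity at 5 µM above about 25%, limit read from the data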;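 further: cells exposed to compound overnight for roughly 16 to 18 hours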
Wnt3a cs = inhibits Wnt3a reporter, counter-screen for Gli-SUFU antagonists | inhibition, % at 6.25 µM | Wnt-LIGHT cells, Wnt3a-driven luciferase reporter, luminescence | shares compounds with Gli-Sufu antag | 2,500 tested, 20% active | AID 651995;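 active means mean inhibition above about 25%, limit read from the data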
A number is an active result; n = inactive; x = not tested or not shown.

SMILES	SRC1 inh	Gli-Sufu antag	NR5A2 inv ag	NCOA3 inh	NR2F2 inh	SRC2 inh	Gli antag conf	SufuKO cytotox	Wnt3a cs
C[C@H]1[C@H](NCc2cccnc2)CC[C@@]23CCCN2C(=O)CCC[C@@H]13	x	x	x	x	n	x	x	x	x
CC(=O)N1CCN(c2ccc(N3CCN(Cc4ccccc4)[C@@H](C)C3)c(C)c2)[C@H](C)C1	x	x	x	x	n	n	x	x	x
NC(=S)N/N=C/c1cccc(O)c1O	n	81.7	n	n	n	n	n	n	n
CCc1c(C)nc2c(Br)cccc2c1SCCC#N	n	n	n	n	n	n	x	x	x
COc1ccc(Nc2nc(NCC3CCCO3)c3ccccc3n2)c(OC)c1 (stereo unspecified)	n	n	n	n	n	n	x	x	x
COc1ccc(CN2C(=O)C(C)N(C(=O)c3c(F)cccc3F)c3ccccc32)cc1 (stereo unspecified)	n	n	n	n	n	n	x	x	x
COC(=O)C[C@@H]1CC[C@H]2[C@H](COc3ccc(NC(=O)C4CCC4)cc3C(=O)N2C)O1	x	x	x	x	n	n	x	x	x
Cc1ccc(N2C(=O)CC(N3CCN(C4CCc5ccccc5C4)CC3)C2=O)cc1 (stereo unspecified)	n	72	n	n	n	n	n	n	n
COc1ccc(C)cc1-n1nnnc1SCc1cc(=O)n2cc(C)ccc2n1	n	57.9	n	n	n	n	57.0	36.6	n
COc1ccccc1C(=O)NC(=S)/C=C1/N(C)c2ccccc2C1(C)C	n	77.9	n	n	n	n	n	26.3	n
Cc1noc(/C=C/c2ccccn2)c1[N+](=O)[O-]	n	98.7	n	n	n	n	n	28.5	n
CCN(CC)C(=O)c1ccc2c(c1)NC(=O)C(C)(C)O2	x	x	x	x	n	n	x	x	x
C[C@@H]1OC(C2CCCCC2)N(C)[C@H]2C[C@H]3c4[nH]c5cccc(-c6ccccc6)c5c4CCN3C[C@@H]12 (stereo partly specified)	x	x	x	x	n	n	x	x	x
CCn1c(=O)cc(SCC(=O)N2CCN(C3CCCCC3)CC2)c2ccccc21	n	97	n	n	n	n	46	n	n
CCN(CC)C(=O)CC[C@@H]1CC[C@]2(CCCN(Cc3ccccc3)C2)O1	x	x	x	x	n	n	x	x	x
CCOC(=O)/C=C1/N(C)c2ccccc2C1(C)C	n	n	n	n	n	n	x	x	x
CCn1c(=O)cc(SCC(=O)N2CCOCC2)c2ccccc21	n	n	n	n	n	n	x	x	x
O=C(Nc1cccc(S(=O)(=O)N2CCCCC2)c1)c1ccc(Cl)nc1	n	n	n	n	n	n	x	x	x
CCc1nn(CCCC(=O)NCc2ccccc2Br)c(=O)c2cc3occc3n12	n	82.1	n	n	n	n	n	n	n
CCC(=O)N1CCc2cc(S(=O)(=O)CCC(=O)Nc3ccc(C(C)=O)cc3)ccc21	n	59	n	n	n	n	n	n	n
COc1ccc(-c2cnc3c(c2)CCC3(C#N)C#N)cc1	n	n	n	n	n	n	61.1	47.1	n
CCOCCCNC(=O)C(NC(=O)c1ccc(NC(C)=O)cc1)c1ccc(C)cc1 (stereo unspecified)	n	96.3	n	n	n	n	n	n	n
O=S1(=O)CCOCC(CO)N1Cc1cccc(Br)c1 (stereo unspecified)	x	x	x	x	n	n	x	x	x
CS(=O)(=O)N(CC(=O)N1CCOCC1)c1ccc(Cl)cc1	n	56.0	n	n	n	n	n	n	n
FC(F)(F)c1cnc(N2CCN(C(=S)NCc3ccccc3)CC2)c(Cl)c1	n	n	n	n	n	n	x	x	x
SMILES	SRC1 inh	Gli-Sufu antag	NR5A2 inv ag	NCOA3 inh	NR2F2 inh	SRC2 inh	Gli antag conf	SufuKO cytotox	Wnt3a cs
CC(C)(C)CC(=O)Nc1cc(S(=O)(=O)N2CCCCCC2)ccc1Cl	n	60	n	n	n	n	n	n	n
CC(C)(C)c1[nH]nc2c1C(c1ccco1)C(C#N)=C(N)O2 (stereo unspecified)	n	n	n	n	n	n	n	n	n
COc1ccc(S(=O)(=O)NCC(=O)N2CCN(c3ccccn3)CC2)c(OC)c1	x	x	x	x	n	n	x	x	x
Cc1cc(C)c(OCC(=O)Nc2ccc(S(=O)(=O)N3CCCC3)cc2)c(C)c1	n	98	n	n	n	n	n	25	n
Cc1cc(-c2cccs2)c2c(n1)sc1c(=O)[nH]c(=O)[nH]c12	n	84.0	n	n	n	n	n	30.7	n
COc1cccc(/C=N/NC(=O)c2ccc([N+](=O)[O-])cc2Cl)c1O	n	64	n	n	n	n	n	n	n
Cc1ccc(C)c(N2CC(O)(c3cccs3)[N+]3=C2CCCC3)c1 (stereo unspecified)	n	62.5	n	n	n	n	50.0	26.5	n
Cc1ccc(C)c(NC(=O)C2CCCN2S(=O)(=O)c2cccc3cccnc23)c1 (stereo unspecified)	x	x	x	x	n	n	x	x	x
N#CCC[C@@H]1CC[C@]2(CCCN(C(=O)c3ccc4ccccc4n3)C2)O1	x	x	x	x	n	n	x	x	x
CCN(C(=O)COC(=O)/C=C/c1cnc2ccccc2n1)C1CCS(=O)(=O)C1 (stereo unspecified)	n	56.1	n	n	n	n	n	n	n
CCOc1ccc(NS(=O)(=O)c2ccc3c(c2)N(C(C)=O)CCS3)cc1	n	n	n	n	n	n	n	n	n
CC1CCCCN1S(=O)(=O)c1cccc2cccnc12 (stereo unspecified)	n	n	n	n	n	n	x	x	x
Nc1ccc(C(=O)c2cccs2)cn1	n	n	n	n	n	n	x	x	x
Cc1ccccc1OCc1nc2ccccc2c(=O)n1/N=C/c1ccco1	n	93.4	n	n	n	n	n	25.8	n
CCn1nc(C)c(CN2CCCC(C(=O)c3cccc(OC(C)C)c3)C2)c1C (stereo unspecified)	n	71.2	n	n	n	n	n	n	39.9
CN1CCCN(Cc2ccccc2C(F)(F)F)CC1	n	94	n	n	n	n	n	n	n
O=c1c2ccccc2nc(/C=C/c2ccc([N+](=O)[O-])cc2)n1CCCO	n	n	n	n	n	n	x	x	x
CCCCCN1CCCCC(NC(=O)c2ccccc2C)C1=O (stereo unspecified)	x	x	x	x	n	n	x	x	x
Cc1cc(=O)oc2cc(O)cc(O)c12	n	n	n	n	n	n	x	x	x
CC(C)Cn1c(N)c(C(=O)COC(=O)C2Cc3ccccc3CN2S(C)(=O)=O)c(=O)n(C)c1=O (stereo unspecified)	n	55.6	n	n	n	n	61.5	31.0	n

Bioassay records (PubChem)
